Assay [1] addresses Progesterone receptor (Homo sapiens) (UniProt P06401). Description: qHTS assay to identify small molecule antagonists of the progesterone receptor (PR) signaling pathway (AID 1346795; active means well fitted inhibition curve with a large enough effect in the signal ratio in the repeat runs, not every such curve was filed as active; the % refers to the signal ratio). In outline:
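Stimulus R5020 at 1 nM final; cells HEK293T PR-UAS-bla; medium with 2% charcoal-stripped FBS; compound exposure 16 hr at 37C, 5% CO2; detection by FRET beta-lactamase substrate, 2 hr, room temperature.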

Assay [2] is described as follows: qHTS assay to identify small molecule antagonists of the progesterone receptor (PR) signaling pathway - cell viability counter screen (AID 1346798). Further: series mostly up to about 92 µM; nearly all actives have a fitted effect of over 50% in size. The method in brief:
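In the same plates used for the beta-lactamase readout, cell viability of compound- and R5020-treated PR-UAS-bla HEK293T cells (16 hr, 37C) was assessed by CellTiter-Glo luminescence.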

The nature of assay [3]: qHTS assay to identify small molecule agonists of the progesterone receptor (PR) signaling pathway - cell viability counter screen (AID 1346799; calls by dose curve; further: nearly all actives have a fitted effect of over 45% in size). In outline:
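Multiplexed viability read: CellTiter-Glo luminescence, 30 min RT, following LiveBLAzer FRET measurement on PR-UAS-bla HEK293T cells exposed to compounds 16 hr.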

Assay [4] is described as follows: qHTS assay to identify small molecule antagonists of the TGF-beta/Smad signaling pathway - cell viability counter screen (AID 1346824). Further: nearly all actives have a fitted effect of over 50% in size. The method in brief: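 Cytotoxicity counter-screen run in the same wells as the beta-lactamase Smad reporter read: CellTiter-Glo luminescence after 30 min at room temperature. HEK 293T SBE-bla cells had 5 hr compound exposure at 37 C with TGF-beta1 (0.25 ng/mL stock).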

A short description of assay [5]: qHTS assay to identify small molecule agonists of the TGF-beta/Smad signaling pathway - cell viability counter screen (AID 1346829). Further: top concentration of the series differs between compounds; nearly all actives have a fitted effect of over 45% in size. In outline:
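Compound-treated SBE-bla HEK 293T cells (5 hr, 37 C) were assessed for viability with CellTiter-Glo in parallel with the reporter read.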

Assay [6] can be described thus: qHTS assay to identify small molecule agonists of the TGF-beta/Smad signaling pathway (AID 1346859; active means well fitted activation curve with a large enough effect in the signal ratio in the repeat runs, not every such curve was filed as active; the % refers to the signal ratio; further: series mostly up to about 77 µM). The method in brief: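 Screening used HEK 293T SBE-bla cells at 4,000/well. Test agents: 5 hr, 37 C. Detection: FRET substrate, 2 hr RT, then excitation 405 nm with emissions at 460 and 530 nm.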
The target of assay [7] is Thyrotropin-releasing hormone receptor (Homo sapiens) (UniProt P34981). Description: qHTS assay to identify small molecule antagonists of the thyrotropin-releasing hormone receptor (TRHR) signaling pathway (AID 1346877; active means well fitted inhibition curve with a large enough effect in the repeat runs, not every such curve was filed as active; further: series mostly up to about 51 µM). In outline:
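Kinetic fluorescence (3 min, 1 s resolution) following stimulation with TRH at 1 nM final; HEK293 cells bearing human TRHR; 5 min compound preincubation at RT; concentration-response over 15 points, triplicates.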

For assay [8] the target is unchanged. Description: qHTS assay to identify small molecule agonists of the thyrotropin-releasing hormone receptor (TRHR) signaling pathway (AID 1346891; calls by dose curve; further: series mostly up to about 58 µM). In outline:
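Readout was intracellular calcium fluorescence in TRHR-Hek293 cells. Cells were incubated 18 h, dye-loaded 2 h at 37 °C, and treated with compound in agonist mode.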

Assay [9] is described as follows: Human pregnane X receptor (PXR) small molecule agonists, qHTS cell viability counter screen (AID 1346977). Further: nearly all actives have a fitted effect of over 50% in size. In outline: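 In each well, the PXR reporter HepG2 line was checked for viability: CellTiter-Fluor reagent added 23hr post-dosing, fluorescence read after 1hr incubation at 37C.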
The nature of assay [10]: Caspase-3/7 induction in HepG2 cells by small molecules, qHTS assay (AID 1346978). Further: nearly all actives have a fitted effect of over 15% in size. The method in brief:
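Caspase-3/7 induction was measured by Caspase-Glo 3/7 luminescence (30 min, room temperature) after a 17 hr compound exposure of wild-type HepG2 cells seeded at 2,000 per well and pre-incubated 5 hr.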

A short description of assay [11]: Caspase-3/7 induction in CHO-K1 cells by small molecules, qHTS cell viability counter screen (AID 1346979). Further: nearly all actives have a fitted effect of over 35% in size. The method in brief: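 Following a 5hr settling period, CHO-K1 cells at 1,500 per well received DMSO-dissolved compounds. Cell viability was quantified 16hr later by CellTiter-Fluor fluorescence, measured after 1hr with reagent at 37C.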
Assay [12] can be described thus: Caspase-3/7 induction in CHO-K1 cells by small molecules, qHTS assay (AID 1346980). Further: nearly all actives have a fitted effect of over 15% in size. In outline: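 Luminescent Caspase-Glo 3/7 read (30min, room temperature) quantified apoptosis induction. Cells were wild-type CHO-K1, treated with compound for 17hr at 37 C and 5% CO2.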
A short description of assay [13]: Caspase-3/7 induction in HepG2 cells by small molecules, qHTS cell viability counter screen (AID 1346981). Further: series mostly up to about 92 µM; nearly all actives have a fitted effect of over 30% in size. The method in brief:
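In this quantitative HTS counter screen, compounds delivered in DMSO were left on unmodified HepG2 cells for 16 hr at 37 C. Viability was then determined fluorometrically with CellTiter-Fluor, in parallel with caspase-3/7 induction in the same wells.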

Assay [14] deals with Nuclear receptor subfamily 1 group I member 2 (Homo sapiens) (UniProt O75469). As to the kind of experiment: Human pregnane X receptor (PXR) small molecule agonists, qHTS assay (AID 1346982). Further: nearly all actives have a fitted effect of over 35% in size. In outline:
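Reporter HepG2 cells expressing PXR-Luc are cultured in charcoal-stripped FBS (5%), treated with compounds for 24 hr at 37 C, and assayed by ONE-Glo luminescence after 30 min at room temperature.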

The target of assay [15] is Cytochrome P450 2D6 (Homo sapiens) (UniProt P10635). As to the kind of experiment: Cytochrome P450 Family 2 Subfamily D Member 6 (CYP2D6) small molecule antagonists: luciferase reporter qHTS assay (AID 1671196). Further: nearly all actives have a fitted effect of over 50% in size. Further: potency means the concentration at half of the fitted maximal effect. The method in brief:
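Test chemicals meet CYP2D6 plus proluciferin substrate (10 min, RT); NADPH regenerating solution then drives turnover for 1 h. Detection reagent halts the reaction; luminescence measured after 20 min.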

Assay [16] concerns the target Cytochrome P450 2C19 (Homo sapiens) (UniProt P33261). As to the kind of experiment: Cytochrome P450 Family 2 Subfamily C Member 19 (CYP2C19) small molecule antagonists: luciferase reporter qHTS assay (AID 1671197). Further: series mostly up to about 120 µM; nearly all actives have a fitted effect of over 65% in size. In outline: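 P450-Glo CYP2C19 screening system; proluciferin substrate; DMSO compound stocks; 10 min RT preincubation; NADPH regeneration, 1 h at 37C; luciferin detection reagent, 20 min RT; luminescence as RLU.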

Assay [17] has as its target Cytochrome P450 2C9 (Homo sapiens) (UniProt P11712). Description: Cytochrome P450 Family 2 Subfamily C Member 9 (CYP2C9) small molecule antagonists: luciferase reporter qHTS assay (AID 1671198). In outline:
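Enzyme-substrate mix preincubated with compound 10 min at room temperature; reaction started with NADPH regeneration solution, 1 h 37C. Luminescent luciferin product read after 20 min detection reagent.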

Assay [18] concerns the target Nuclear receptor subfamily 1 group I member 2 (Rattus norvegicus) (UniProt Q9R1A7). Description: Rat pregnane X receptor (rPXR) activation by small molecules, qHTS assay (AID 1346983). Further: nearly all actives have a fitted effect of over 20% in size. To be noted: rPXR luciferase reporter cells, One-Glo luminescence, 24 h; active compounds read high. The method in brief:
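Luminescent readout (One-Glo luciferase, 30 min room temperature) followed 24 hr compound treatment at 37 C of rPXR cells plated 2,000 per well and preincubated 5hr; qHTS format with compounds delivered in DMSO.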

Assay [19] has as its target Nuclear receptor subfamily 1 group I member 2 (Homo sapiens) (UniProt O75469). Description: CYP3A4 induction through human pregnane X receptor (PXR) by small molecules, qHTS assay (AID 1346984). Further: nearly all actives have a fitted effect of over 40% in size. The method in brief: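 Induction measured in HepG2-based DPX-2 cells co-expressing human PXR and a CYP3A4 promoter-driven luciferase. After a 24-hour compound exposure, cells received CYP3A4 luciferin substrate at 3uM final for 3 hours, and light output was then recorded.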

Assay [20] has the same target. Description: Human pregnane X receptor (PXR) activation by small molecules, qHTS assay (AID 1346985). Further: nearly all actives have a fitted effect of over 40% in size. The method in brief:
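DPX-2 cells (HepG2 co-transfected with a PXR response element and a CYP3A4-promoter luciferase construct) were seeded at 2,000 per well, rested 5 hr at 37C, then exposed to DMSO-dissolved compounds for 24 hr. Activation was read as luciferase luminescence.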

Unmarked numbers belong to inactive results. Records with an inconclusive call do not appear. The source made the active and inactive calls. Unless noted, the call rests on the fitted dose curve; in most records, active means well fitted curve in the direction sought with a large enough effect in the repeat runs; inconclusive means weak or mixed curves; inactive means no such curve, though single readings can be large; an effect the other way counts as inactive or inconclusive.
On the % scale 0 is the no-effect control and ±100 the full control effect.

Chain of Nuclear receptor subfamily 1 group I member 2 (Homo sapiens) (O75469 whole entry, looked up): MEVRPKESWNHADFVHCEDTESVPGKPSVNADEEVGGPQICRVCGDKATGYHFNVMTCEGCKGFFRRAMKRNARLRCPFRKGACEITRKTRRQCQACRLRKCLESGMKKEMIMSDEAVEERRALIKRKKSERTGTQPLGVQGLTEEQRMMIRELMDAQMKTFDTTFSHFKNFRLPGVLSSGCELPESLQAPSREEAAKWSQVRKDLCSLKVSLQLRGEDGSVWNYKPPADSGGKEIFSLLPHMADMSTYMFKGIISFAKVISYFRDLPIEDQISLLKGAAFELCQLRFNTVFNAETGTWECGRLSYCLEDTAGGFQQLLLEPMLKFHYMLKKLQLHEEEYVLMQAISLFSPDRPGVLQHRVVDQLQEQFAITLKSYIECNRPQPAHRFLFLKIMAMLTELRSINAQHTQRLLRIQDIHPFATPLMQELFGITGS
Chain of Cytochrome P450 2C19 (Homo sapiens) (P33261 whole entry, looked up): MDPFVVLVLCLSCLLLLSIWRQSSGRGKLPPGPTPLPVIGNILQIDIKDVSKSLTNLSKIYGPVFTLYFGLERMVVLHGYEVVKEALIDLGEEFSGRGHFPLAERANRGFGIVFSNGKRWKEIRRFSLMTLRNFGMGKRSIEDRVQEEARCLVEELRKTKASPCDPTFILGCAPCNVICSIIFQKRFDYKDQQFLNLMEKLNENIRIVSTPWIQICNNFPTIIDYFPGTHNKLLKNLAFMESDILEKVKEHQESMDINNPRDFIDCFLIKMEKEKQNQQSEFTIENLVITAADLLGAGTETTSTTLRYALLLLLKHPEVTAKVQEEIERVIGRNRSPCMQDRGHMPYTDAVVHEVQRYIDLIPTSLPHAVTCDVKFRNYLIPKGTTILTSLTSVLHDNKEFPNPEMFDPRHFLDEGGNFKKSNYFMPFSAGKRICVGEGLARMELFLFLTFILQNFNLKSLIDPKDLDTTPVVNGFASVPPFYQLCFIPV
Chain of Thyrotropin-releasing hormone receptor (Homo sapiens) (P34981 whole entry, looked up): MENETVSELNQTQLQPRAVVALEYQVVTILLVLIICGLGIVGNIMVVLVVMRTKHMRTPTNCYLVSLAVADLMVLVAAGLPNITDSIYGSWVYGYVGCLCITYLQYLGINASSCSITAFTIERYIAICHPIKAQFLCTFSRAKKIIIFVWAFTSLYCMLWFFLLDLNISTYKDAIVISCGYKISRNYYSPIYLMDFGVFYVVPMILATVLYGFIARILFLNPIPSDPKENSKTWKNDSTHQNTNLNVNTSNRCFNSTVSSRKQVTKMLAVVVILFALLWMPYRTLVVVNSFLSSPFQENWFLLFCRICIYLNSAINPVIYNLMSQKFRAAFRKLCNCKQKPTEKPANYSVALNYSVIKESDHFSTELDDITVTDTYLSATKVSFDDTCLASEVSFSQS
Chain of Cytochrome P450 2D6 (Homo sapiens) (P10635 whole entry, looked up): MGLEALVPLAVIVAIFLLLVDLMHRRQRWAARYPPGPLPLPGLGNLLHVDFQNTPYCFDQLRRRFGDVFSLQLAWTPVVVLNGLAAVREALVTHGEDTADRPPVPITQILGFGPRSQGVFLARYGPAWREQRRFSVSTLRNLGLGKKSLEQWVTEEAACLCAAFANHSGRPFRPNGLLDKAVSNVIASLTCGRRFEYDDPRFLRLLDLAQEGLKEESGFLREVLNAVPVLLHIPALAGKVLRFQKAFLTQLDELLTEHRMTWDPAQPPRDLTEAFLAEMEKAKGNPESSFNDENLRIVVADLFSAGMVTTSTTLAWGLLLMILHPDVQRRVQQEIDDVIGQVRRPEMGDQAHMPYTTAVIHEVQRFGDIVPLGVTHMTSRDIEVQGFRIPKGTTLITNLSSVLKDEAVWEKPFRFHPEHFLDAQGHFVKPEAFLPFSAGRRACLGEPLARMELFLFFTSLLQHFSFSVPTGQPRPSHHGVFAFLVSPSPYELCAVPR
Chain of Cytochrome P450 2C9 (Homo sapiens) (P11712 whole entry, looked up): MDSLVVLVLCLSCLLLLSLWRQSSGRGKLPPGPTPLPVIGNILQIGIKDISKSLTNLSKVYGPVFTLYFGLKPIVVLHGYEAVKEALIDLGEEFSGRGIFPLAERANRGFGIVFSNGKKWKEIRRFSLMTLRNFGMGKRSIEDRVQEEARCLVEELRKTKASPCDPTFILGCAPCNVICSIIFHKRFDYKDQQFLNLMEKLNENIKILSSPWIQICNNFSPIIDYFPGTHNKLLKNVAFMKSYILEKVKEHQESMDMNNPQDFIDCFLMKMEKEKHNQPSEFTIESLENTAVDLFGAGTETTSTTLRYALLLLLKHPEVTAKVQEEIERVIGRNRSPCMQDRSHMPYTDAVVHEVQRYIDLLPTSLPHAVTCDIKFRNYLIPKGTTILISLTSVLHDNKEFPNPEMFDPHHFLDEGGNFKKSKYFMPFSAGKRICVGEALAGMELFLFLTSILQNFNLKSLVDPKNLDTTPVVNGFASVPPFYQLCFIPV
Chain of Progesterone receptor (Homo sapiens) (P06401 whole entry, looked up): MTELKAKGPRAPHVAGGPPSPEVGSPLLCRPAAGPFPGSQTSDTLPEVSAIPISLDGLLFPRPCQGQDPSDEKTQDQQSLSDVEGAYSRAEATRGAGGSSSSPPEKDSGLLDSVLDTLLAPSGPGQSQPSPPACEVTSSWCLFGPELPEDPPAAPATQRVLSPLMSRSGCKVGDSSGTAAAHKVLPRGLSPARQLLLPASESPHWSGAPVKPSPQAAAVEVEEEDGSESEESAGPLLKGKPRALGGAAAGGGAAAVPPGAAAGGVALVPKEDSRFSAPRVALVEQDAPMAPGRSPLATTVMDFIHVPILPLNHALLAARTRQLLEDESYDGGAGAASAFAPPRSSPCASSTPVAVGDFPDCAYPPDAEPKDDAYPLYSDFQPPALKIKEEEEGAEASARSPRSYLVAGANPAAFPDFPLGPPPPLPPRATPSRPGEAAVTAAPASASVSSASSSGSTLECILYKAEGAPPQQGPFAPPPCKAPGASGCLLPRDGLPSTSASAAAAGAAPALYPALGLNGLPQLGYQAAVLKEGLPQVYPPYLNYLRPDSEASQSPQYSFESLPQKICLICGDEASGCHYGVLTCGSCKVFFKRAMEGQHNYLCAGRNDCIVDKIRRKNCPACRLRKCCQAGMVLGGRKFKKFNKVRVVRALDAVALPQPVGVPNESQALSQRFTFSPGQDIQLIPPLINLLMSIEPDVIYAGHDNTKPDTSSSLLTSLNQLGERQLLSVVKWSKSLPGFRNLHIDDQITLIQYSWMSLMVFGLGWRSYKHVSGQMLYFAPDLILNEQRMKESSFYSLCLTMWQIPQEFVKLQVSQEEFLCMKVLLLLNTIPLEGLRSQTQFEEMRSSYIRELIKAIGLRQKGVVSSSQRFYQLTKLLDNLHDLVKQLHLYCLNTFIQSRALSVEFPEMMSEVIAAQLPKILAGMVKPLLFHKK
Chain of Nuclear receptor subfamily 1 group I member 2 (Rattus norvegicus) (Q9R1A7 whole entry, looked up): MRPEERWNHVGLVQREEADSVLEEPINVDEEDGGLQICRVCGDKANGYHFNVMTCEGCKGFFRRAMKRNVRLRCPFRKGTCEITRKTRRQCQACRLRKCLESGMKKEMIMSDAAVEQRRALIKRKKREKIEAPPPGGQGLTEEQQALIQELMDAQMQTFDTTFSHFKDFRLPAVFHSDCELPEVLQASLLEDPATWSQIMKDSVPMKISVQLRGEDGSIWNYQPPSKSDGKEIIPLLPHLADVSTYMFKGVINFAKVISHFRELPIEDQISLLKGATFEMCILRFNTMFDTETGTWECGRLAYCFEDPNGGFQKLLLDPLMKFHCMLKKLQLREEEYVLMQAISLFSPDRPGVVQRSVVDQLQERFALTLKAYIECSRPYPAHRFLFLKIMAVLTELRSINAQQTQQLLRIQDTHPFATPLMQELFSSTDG

Take `CCOC(=O)C(C)C(C)=O` (stereo not given): the Potency entry in [1], in assay [2], in assay [3], in assay [4], in assay [5] and in assay [7] was “inactive” each time. Besides, the Potency entry in assay [8], in [9], in assay [10], in [11], in [12] and in [13] was “inactive” in each case. The Potency entry in assay [14], in [15], in assay [16] and in assay [17] was “inactive” throughout. Moreover, the compound was called inactive in assay [6].

In the case of `C1COC(NC(C2CC2)C2CC2)=N1`, the Potency result in assay [1], in assay [2], in assay [3], in assay [4], in assay [5] and in [7] was “inactive” throughout. For the same compound, the Potency entry in assay [8], in assay [9], in [10], in assay [11], in [12] and in [13] was “inactive” each time. Besides, the Potency entry in assay [14], in assay [16] and in [17] was “inactive” in each case. Besides, in assay [6], the result was inactive. Besides, the Potency in assay [15] was 15.5 µM (active).

For the compound `Cc1scc2c1N(C(=O)CN1CCN(C)CC1)c1ccccc1NC2=O`, the Potency result in assay [1], in assay [2], in [3], in assay [4], in [5] and in assay [7] was “inactive” in each case. In addition, the Potency entry in assay [8], in [10], in assay [11], in assay [12], in [13] and in assay [14] was “inactive” throughout. Further, the Potency entry in [15], in assay [16] and in assay [17] was “inactive” in each case. Also, the compound was called inactive in assay [6].

For the compound `CO[Si](OC)(OC)c1ccccc1`, the Potency result in assay [1], in assay [2], in assay [3], in assay [4], in assay [5] and in assay [7] was “inactive” throughout. The Potency result in assay [8], in assay [10], in [11], in assay [12], in assay [13] and in [14] was “inactive” each time. Besides, the Potency result in [15], in assay [16] and in assay [17] was “inactive” in each case. The result in [6] was inactive.

Regarding `NCCCCCC(=O)O`, the Potency result in assay [1], in [2], in assay [3], in [4], in [5] and in [7] was “inactive” throughout. In addition, the Potency result in assay [8], in [9], in [10], in [11], in assay [12] and in [13] was “inactive” throughout. Also, the Potency result in [14], in [19], in [20], in [15], in [16] and in [17] was “inactive” throughout. Further, the compound was called inactive in assay [6]. Moreover, the max activation in [18] is 1.85%.

Regarding `Cc1cccc2n[nH]nc12`, the Potency entry in [1], in assay [2], in assay [3], in [4], in assay [5] and in [7] was “inactive” throughout. Also, the Potency entry in assay [8], in assay [10], in assay [12], in assay [13], in [15] and in assay [16] was “inactive” in each case. Besides, in assay [17], the Potency entry was “inactive”. In addition, in [6], the outcome was inactive.
